Test results: PubChem BioAssay (EPA / NIEHS)
Active and inactive are the calls of the source. The calls were made as follows: active = hit-call score of the fitted dose curve at least 0.9, where 1 is the maximum; inactive = score below 0.9.

Read-out: Vascular cell adhesion molecule 1 (VCAM1), VCAM1 (gene 7412)
Test: BSK_LPS_VCAM1: BioMAP Diversity Plus: LPS Assay for Vascular cell adhesion molecule 1 (VCAM1) Biomarker Activity (AID 2283086)
Settings: primary human HUVEC with PBMC; actives raise or lower the signal
Protocol: BSK_LPS is a cell-based, multiplexed-readout assay that uses umbilical vein endothelium and peripheral blood mononuclear cells, a human vascular primary cell co-culture, with measurements taken at 24 hours after chemical dosing in a 96-well plate.BSK_LPS_VCAM1 is an assay component measured in the BSK_LPS assay. It measures VCAM-1 antibody related to regulation of gene expression using ELISA technology.Data from the assay component BSK_LPS_VCAM1 was analyzed into 1 assay endpoint. This assay endpoint, BSK_LPS_VCAM1, was analyzed with bidirectional fitting relative to DMSO as the negative control and baseline of activity. Using a type of binding reporter, gain or loss-of-signal activity can be used to understand changes in the signaling as they relate to the gene VCAM1. Furthermore, this assay endpoint can be referred to as a primary readout, because this assay has produced multiple assay endpoints where this one serves a signaling function. To generalize the intended target to other relatable targets, this assay endpoint is annotated to the cell adhesion molecules intended target family, where the subfamily is Immunoglobulin CAM.
The levels of cell surface (or secreted, indicated by the prefix "s") biomarker endpoints were measured by ELISA. Overt cytotoxicity to cells in confluent adherent cultures (all systems other than the BT system) was assessed by measuring total protein levels using sulforhodamine B (SRB) staining in parallel cultures at the time of biomarker measurements, indicated as SRB endpoints. For proliferation assays for adherent cell types, individual cell types are cultured at sub-confluence and relative cell numbers quantified by SRB staining at time points optimized for each system (48 h: 3C and CASM3C systems; 72 h: BT and HDF3CGF systems; 96 h: SAg system). SRB was performed by staining cells with 0.1% SRB after fixation with 10% TCA and reading wells at 560 nm.Viability and proliferation of PBMC (T cells) was quantified by Alamar Blue reduction for the SAg and BT systems. For PBMC viability (referred to as PBMC Cytotoxicity within the assay endpoint names), cells were plated (75,000/well in a 96-well plate) and then chemical samples added for 1 h before addition of activators, SEB and TSST-1 (20 ng/mL final concentration each). Cells were incubated for 90 h. Then, Alamar Blue (20 uL/well) (Invitrogen, Cat DAL1100) was added for 6 h, and the plates were read with a fluorescence microplate reader at 546/580 nm (excitation/emission). For PBMC proliferation, cells were plated and activated as above but incubated for only 16 h prior to addition of Alamar Blue. Plates were read after 6 h.

Row | Structure (SMILES) | outcome | AC50
1 | CCCCc1ccc2c(n1)[C@@H](c1ccc(OC)cc1C[C@H](C)C(=O)O)[C@H](C(=O)O)[C@H]2c1ccc2c(c1)OCO2 | inactive | 
2 | COCCOC[C@H](CC1(C(=O)NC2CCC(C(=O)O)CC2)CCCC1)C(=O)Oc1ccc2c(c1)CCC2 (stereo not given in full) | inactive | 
3 | CC=Cc1ccc(O)c(OC)c1 | inactive | 
4 | Nc1ccc2c(c1)C(=O)c1ccccc1C2=O | inactive | 
5 | Cc1ccc(C)c(O)c1C | inactive | 
6 | CC(CO)OC(C)CO (stereo not given) (tested in a mixture with another compound) | inactive | 
7 | C[C@]12C=CC(=O)C=C1CC[C@@H]1[C@@H]2C(=O)C[C@@]2(C)[C@H]1CC[C@]2(O)C(=O)CO | inactive | 
8 | Cc1ccc(Cl)cc1 | inactive | 
9 | NCCO | inactive | 
10 | CC(=O)Oc1ccccc1C(=O)O | inactive | 
11 | C=CCOC(=O)c1ccccc1C(=O)OCC=C | inactive | 
12 | C1CCC(SSC2CCCCC2)CC1 |  | 20 µM (active)
13 | CNC(=O)[C@H]1O[C@@H](n2cnc3c(NCc4cc(Cl)ccc4OCc4cc(C)no4)ncnc32)[C@H](O)[C@@H]1N | inactive | 
14 | NS(=O)(=O)c1cc2c(cc1Cl)NCNS2(=O)=O | inactive | 
15 | CN[C@H]1CC[C@@H](c2ccc(Cl)c(Cl)c2)c2ccc(S(N)(=O)=O)cc21 |  | 20 µM (active)
16 | Cc1nc(-c2ccc3c(c2)CCN(CCC2CCC(NC(=O)/C=C/c4ccc(F)cc4)CC2)CC3)no1 (stereo not given) |  | 9.3 µM (active)
17 | Clc1cc(Cl)c(Cl)cc1Cl | inactive | 
18 | Cc1cccc(C)c1O | inactive | 
19 | CCCCCCCCCCCC(=O)OC | inactive | 
20 | COCCOCCOC | inactive | 

Row | Structure (SMILES) | outcome | AC50
21 | CCOC(=O)CCC(=O)OCC | inactive | 
22 | CCCc1cc(=O)[nH]c(=S)[nH]1 | inactive | 
23 | Cc1ccc(C(C)C)c(O)c1 | inactive | 
24 | CCc1c(C(=O)NN2CCCCC2)nn(-c2ccc(Cl)cc2Cl)c1-c1ccc(Br)cc1 |  | 6.19 µM (active)
25 | Cc1cccc(Nc2cc(Cl)nc(SCC(=O)O)n2)c1C | inactive | 
26 | Cc1nc(C)nc(N2C[C@@H](C)N(c3ccnc([C@@H](C)O)n3)[C@@H](C)C2)n1 | inactive | 
27 | CC(=O)C(C)=CC1C(C)=CCCC1(C)C (stereo not given) | inactive | 
28 | CCCCN(CCCC)CCCC | inactive | 
29 | CCOC(=O)C(C)(C)Oc1ccc(Cl)cc1 | inactive | 
30 | CCCCCCOCCO | inactive | 
31 | CCCCCCCCCCCCCO |  | 34.7 µM (active)
32 | COc1cc(C=O)ccc1O | inactive | 
33 | COc1ccc(C)cc1N | inactive | 
34 | CC1=C(/C=C/C(C)=C/C=C/C(C)=C/CO)C(C)(C)CCC1 |  | 30.5 µM (active)
35 | CCCCOC(=O)CCCCCCCCC(=O)OCCCC | inactive | 
36 | COc1cc(S(=O)(=O)O)c(C)cc1N=Nc1c(O)ccc2cc(S(=O)(=O)O)ccc12 | inactive | 
37 | c1cc(-c2ccncc2)ccn1 | inactive | 
38 | O=[N+]([O-])C(CO)(CO)CO | inactive | 
39 | CN1CCCC1=O | inactive | 
40 | CCCCC(CC)COC(=O)CC(C(=O)OCC(CC)CCCC)S(=O)(=O)O (stereo not given) |  | 36.5 µM (active)
